# The list is not random: actives were taken first. Their share in the collection is about 12%.
# KCC2 mod – modulators of human KCC2 chloride dependent transport; Q9H2X9; KCC2 cells, thallium flux FluoZin-2 fluorescence; B-score of Tl+ flux slope (higher = more flux/activation; lower = inhibition) at 10 µM; 2.2% of 190,000 active;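 active means thallium flux slope and its plate-corrected score both differing from the plate sample mean at a set confidence after two filtering rounds, in either direction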;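 further: slope of fluorescence scaled to starting intensity during 10 to 20 s after thallium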
# WT yeast gro inh – growth inhibition of WT yeast, mitochondrial fusion screen; mitochondrial fusion phenotypic screen, WT strain; inhibition, % at 10 µM; 2.1% of 190,000 active; AID 1362; in the data active means inhibition above about 58%; tested in S. cerevisiae
# m-calpain inh – inhibitors of pig calpain II; inhibition, % at 16 µM; AID 1236; purified calpain II, fluorogenic peptide substrate, 30 min; 0.37% of 220,000 active;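 active means inhibition above about 50%, limit read from the data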
# L major viab – inhibitors of Leishmania major promastigote growth; AID 1063; 9% of 200,000 active; Leishmania major promastigotes, resazurin fluorescence viability; inhibition, % at 10 µM; in the data active means inhibition above about 50%;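 further: promastigotes grown with compound for 44 hours at 28 °C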
# ROMK primary – modulates human ROMK potassium channel activity. P48048. AID 1918. 2% of 130,000 active. Tet-inducible ROMK, thallium flux fluorescence; actives lie on both sides. B-score at 10 µM;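 active means signal ratio slope over the read window, or its plate-corrected B-score, at least 3 SD from the plate mean, either direction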;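 further: B-score of the F/F0 ratio slope over 7 to 12 s after thallium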
# Target sequence (P48048 whole entry, looked up): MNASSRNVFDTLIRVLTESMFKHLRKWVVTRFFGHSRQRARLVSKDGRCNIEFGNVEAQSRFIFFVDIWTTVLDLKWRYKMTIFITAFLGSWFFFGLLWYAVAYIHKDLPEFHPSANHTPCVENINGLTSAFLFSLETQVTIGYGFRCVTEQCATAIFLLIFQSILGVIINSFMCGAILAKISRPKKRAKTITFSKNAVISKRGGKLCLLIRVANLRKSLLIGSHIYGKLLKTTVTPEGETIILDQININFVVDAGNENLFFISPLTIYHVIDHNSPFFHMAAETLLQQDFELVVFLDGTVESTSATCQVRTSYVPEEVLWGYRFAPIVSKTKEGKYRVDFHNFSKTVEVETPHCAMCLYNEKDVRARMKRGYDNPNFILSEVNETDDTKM
# An asterisk follows results filed as active; i = inactive; . = no result given.
SMILES,KCC2 mod,WT yeast gro inh,m-calpain inh,L major viab,ROMK primary
Cc1ccc(CN2CCN(/N=C/c3cc(Br)cc(Br)c3O)CC2)cc1,i,47,10,51*,0.43
COc1ccc(-c2csc(NC(=O)c3ccccc3NS(=O)(=O)c3ccc(C)cc3)n2)cc1,-4,11,-42,5,.
CCCN(CCO)Cc1cccc(Oc2ccccc2)c1,0.14,-2,8,97*,.
OCC1(Cc2cccc(Cl)c2)CCCN(Cc2cnn(-c3ccccc3)c2)C1 (stereo not given),-0.44,13,10,85*,.
O=C(C(Cc1ccccc1)N1C(=O)c2ccccc2C1=O)N1c2ccccc2CCc2ccccc21 (stereo not given),-0.083,23,-11,57*,-0.76
O=S(=O)(Nc1cc(Sc2cccc3cccnc23)c(O)c2ccccc12)c1ccc(F)cc1,48*,50,-10,100*,.
CC1CCC(C(C)C)C(OCC(O)CN2CCCC(C)C2)C1 (stereo not given),0.83,19,4,92*,-1.9
Cc1cc(C)c2nc(/N=C(\N)NC(=O)Nc3ccccc3)nc(C)c2c1,0.54,58*,-78,100*,1.5
CCOc1ccc(C(=O)N2CCN(Cc3ccccc3)CC2)cc1,.,15,20,-3,.
CC(OC(=O)C1CCN(S(=O)(=O)c2ccc(Cl)cc2)CC1)C(=O)N1CCc2ccccc21 (stereo not given),.,8,0,98*,.
Brc1ccc2ncnc(NCc3ccco3)c2c1,.,-13,-24,55*,-2.4
CCOc1ccc(NC(=O)Nc2cc(C)ccc2F)cc1,-0.85,33,-28,-7,.
Cc1cccc(C(=O)N2CCN(Cc3ccc4c(c3)OCO4)CC2)c1,0.065,11,6,40,.
COc1ccc(Cc2noc(CN3CCCN(Cc4ccc(F)cc4)CC3)n2)cc1OC,0.017,13,15,77*,-0.42
CC(=O)Nc1ccc(C(=O)CSc2cc(C)c3cccc(C)c3n2)cc1,0.54,-13,7,51*,.
COC(=O)Nc1ccc(S(=O)(=O)N2CCCc3ccccc32)cc1,.,-1,2,42,.
Oc1c(C(Nc2ccccn2)c2ccccn2)ccc2cccnc12 (stereo not given),-1,-15,-31,100*,.
CCOC(=O)N1CCN(C(=O)CS(=O)(=O)c2cn(Cc3ccc(F)cc3)c3ccccc23)CC1,-0.39,.,-28,.,.
COc1ccc(-c2csc(Nc3ccc(C)cn3)n2)cc1,1,58*,-6,12,-0.23
CCOc1ccccc1OCCOc1ccc(F)cc1,.,-4,34,-2,.
O=[N+]([O-])c1cncc([N+](=O)[O-])c1Nc1ccccc1Cl,1.4,49,17,80*,-0.00016
CC(C)Cn1c(N)c(C(=O)COC(=O)c2cnc(Cl)c(Cl)c2)c(=O)n(C)c1=O,-0.9,2,63*,6,-1.5
O=C(/C=C/c1ccccc1)c1ccc2c3c(cccc13)CC2,1.2,9,-151,71*,.
S=C(NCc1ccccc1)N1CCN(Cc2ccc3c(c2)OCO3)CC1,-0.45,60*,22,92*,0.13
CSc1nc2c(c(=O)[nH]1)C(c1ccncc1)C(C(=O)OC(C)C)=C(C)N2 (stereo not given),.,2,4,-1,0.64
SMILES,KCC2 mod,WT yeast gro inh,m-calpain inh,L major viab,ROMK primary
CC[n+]1c(/C=C/N(C)c2ccccc2)oc2ccc(Cl)cc21,0.99,17,31,100*,.
COc1ccc(NC(=O)c2cc(SC)ccc2Cl)cc1,0.047,-16,-14,-7,.
Cc1ccc(O)c(NC(=O)c2noc(C(C)C)c2[N+](=O)[O-])c1,-1.2,-7,-9,-3,.
CC(C)Cn1c2c(c(O)c(C(=O)Nn3c(Cc4ccccc4)nc4ccccc4c3=O)c1=O)CCCC2,-0.13,7,-11,74*,0.019
Cc1ccnc(SCCn2c(N3CC(C)CC(C)C3)nc3c2c(=O)n(C)c(=O)n3C)n1 (stereo not given),.,-1,-27,58*,.
Cc1cc(C)c2nc(C(F)(F)F)c(C#N)c(N)c2c1,0.78,-8,-24,0,1.3
CCCCNC(=S)N1CCN(Cc2ccc3c(c2)OCO3)CC1,-0.087,-4,-11,75*,-1.2
CC(C)(C)c1cc2cccnc2n1Cc1cccc(Cl)c1,.,15,-34,32,.
CC1Cc2ccccc2N1C(=S)NC(=O)c1cccc(Br)c1 (stereo not given),63*,60,9,-4,10*
O=C1NCCn2ccc(=O)cc21,-0.026,.,-12,.,.
CC1CN(Cc2ccccn2)CCC1=O (stereo not given),-0.14,-9,19,53*,0.27
CN1CCN(CC(=O)N2CCn3c4c(c5cc(C6CCCCC6)ccc53)CCCC42)CC1 (stereo not given),0.2,97,-60,101*,.
O=C(Cc1cccs1)NCc1ccco1,0.011,-9,-19,0,.
N#CC1=C2SCC(O)(c3ccccc3)N2C(=O)CC1c1cccs1 (stereo not given),-1,6,20,90*,.
CC12CC3CC(C)(C1)CC(NCc1ccncc1)(C3)C2,0.53,-14,21,82*,-1.7
Cc1cc(N2C(=O)C(O)=C(C(=O)c3ccco3)C2c2ccc(O)cc2)no1 (stereo not given),-0.24,2,1,-7,.
O=C1C2C3C=CC(C3)C2C(=O)N1c1ccc(N2CCN(c3ccccn3)CC2)c([N+](=O)[O-])c1 (stereo not given),-2.4,-4,16,76*,.
C/C(=N\O)c1ncc(C(F)(F)F)cc1Cl,-1.4,3,2,-4,-0.14
Cc1cccc(C)c1NCc1nnc(SCC(=O)Nc2nc(-c3ccccc3)cs2)n1-c1ccccc1,-0.24,-8,11,-5,0.52
CCOC(=O)C(=CN=C(N)Nc1nc2ccccc2o1)C(=O)OCC,-0.82,-2,-13,56*,-0.59
Cc1cc(C)cc(C(=O)OCC(=O)Nc2cccc(S(=O)(=O)NC3=NCCCCC3)c2)c1,-0.028,-13,6,52*,0.78
CCOc1ccc2ncc(S(=O)(=O)c3ccccc3)c(N3CCC4(CC3)OCCO4)c2c1,-0.93,44,3,86*,.
CCn1ncc(CNC(=O)c2cccc([N+](=O)[O-])c2)c1C,0.48,-3,-18,-4,.
CS(=O)(=O)N1CCN(c2ccc([N+](=O)[O-])c(SCc3ccco3)c2)CC1,-0.62,-17,-18,7,0.83
COc1ccc(N/C=C/C(=O)c2ccc(Oc3ncccn3)cc2)cc1,.,70*,16,-2,.
O=C(C(=O)N1CCCC1CO)N1CCCC1CO (stereo not given),0.22,-19,-20,-6,0.45
